Among all 310,000 compounds or so, about 2,200 (0.71%) showed an effect of 50% or more. Effects have a minus sign here. The list comes from a sample in which strong results are over-represented; it also holds similar structures and randomly drawn compounds.
molecular target: human ether-à-go-go-related gene (hERG) potassium channel (human, UniProt Q12809); experiment: primary screen, population patch clamp on CHO cells stably expressing hERG; higher = less effect of the substance
Sequence (Q12809 whole entry, looked up): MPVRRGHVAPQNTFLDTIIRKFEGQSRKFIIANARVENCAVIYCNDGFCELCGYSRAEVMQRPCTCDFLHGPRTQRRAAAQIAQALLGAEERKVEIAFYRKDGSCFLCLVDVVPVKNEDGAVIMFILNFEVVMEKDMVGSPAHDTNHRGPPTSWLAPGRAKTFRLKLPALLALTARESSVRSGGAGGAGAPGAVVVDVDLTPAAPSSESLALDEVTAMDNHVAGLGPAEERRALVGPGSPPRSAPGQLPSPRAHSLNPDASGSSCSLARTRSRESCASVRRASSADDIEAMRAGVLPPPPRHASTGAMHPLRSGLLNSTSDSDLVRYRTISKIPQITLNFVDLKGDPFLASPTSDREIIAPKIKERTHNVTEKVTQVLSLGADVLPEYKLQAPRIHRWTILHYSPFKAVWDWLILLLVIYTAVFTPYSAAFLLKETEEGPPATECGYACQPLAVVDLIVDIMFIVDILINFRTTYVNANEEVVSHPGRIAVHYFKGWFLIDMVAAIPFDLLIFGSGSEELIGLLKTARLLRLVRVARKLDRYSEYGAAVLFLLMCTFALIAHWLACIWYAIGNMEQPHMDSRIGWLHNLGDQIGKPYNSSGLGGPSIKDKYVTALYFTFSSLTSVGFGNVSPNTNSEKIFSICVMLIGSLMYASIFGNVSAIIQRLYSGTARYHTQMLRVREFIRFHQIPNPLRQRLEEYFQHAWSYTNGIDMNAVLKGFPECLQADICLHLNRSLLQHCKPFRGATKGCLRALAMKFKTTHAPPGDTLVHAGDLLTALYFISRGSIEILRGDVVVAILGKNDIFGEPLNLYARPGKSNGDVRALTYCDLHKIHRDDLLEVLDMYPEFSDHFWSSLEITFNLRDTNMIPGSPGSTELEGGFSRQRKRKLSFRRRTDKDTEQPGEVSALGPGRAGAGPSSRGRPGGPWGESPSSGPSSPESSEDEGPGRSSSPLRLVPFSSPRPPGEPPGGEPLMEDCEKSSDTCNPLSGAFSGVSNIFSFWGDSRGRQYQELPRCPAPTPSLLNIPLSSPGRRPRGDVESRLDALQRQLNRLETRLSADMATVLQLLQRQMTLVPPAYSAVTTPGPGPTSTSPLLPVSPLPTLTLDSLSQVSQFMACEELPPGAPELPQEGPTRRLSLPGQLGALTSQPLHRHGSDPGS

Point of comparison: `O=C(NCCc1ccccc1)c1cnc2ccccn2c1=O`, “hERG current change (%, negative = inhibition) at 1uM” value 8.72%. Against it:
- COc1ccccc1-c1csc(NC(=O)c2ccc(N3C(=O)CCC3=O)cc2)n1 — lower, 5.85%
- Cc1c(C(=O)Nc2ccc(S(=O)(=O)N(C)C3CCN(C)CC3)cc2)oc2ccccc12 — lower, 3.99%
- Cc1cc(NC(=O)Cn2nc([N+](=O)[O-])c(Br)c2C)no1 — higher, 15.4%
- Clc1ccc(-c2csc(N3CCN(c4ccccc4)CC3)n2)cc1 — lower, 6.51%
- O=C(COC(=O)Cc1c(F)cccc1Cl)NCCC1=CCCCC1 — lower, 7.46%
- Cc1cc(CN(C)C(=O)c2ccc(OC3CCN(Cc4ccccn4)CC3)cc2)on1 — lower, -2.96%
- O=C(NCc1ccon1)c1ccc(OC2CCN(CCc3ccccc3)CC2)cc1 — lower, -26%
- O=C(NCCn1cccn1)c1ccc(OC2CCN(CCc3ccccc3)CC2)cc1 — lower, -1.71%
- CCc1cc(CNC(=O)c2ccc(OC3CCN(CCc4ccccc4)CC3)cc2)on1 — lower, -54.4%
- CN(Cc1cnn(C)c1)C(=O)c1ccc(OC2CCN(CCc3ccccc3)CC2)cc1 — lower, -8.79%
- Cc1cc(CN(C)C(=O)c2ccc(OC3CCN(CCc4ccccc4)CC3)cc2)on1 — lower, -77.5%
- CN1CCN(c2ccc(CNS(=O)(=O)Cc3cccc(C(F)(F)F)c3)cc2)CC1 — lower, 7.74%
- CC(C)n1c(=N)c(C(=O)NCCc2ccccc2)cc2c(=O)n3ccccc3nc21 — lower, -78.6%
- COc1ccc(CCNC(=O)c2ccc3c(=O)n(Cc4ccco4)c(=S)[nH]c3c2)cc1OC — higher, 13.6%
- COc1ccc(CCNC(=O)c2cc3c(=O)n4cccc(C)c4nc3n(Cc3ccco3)c2=N)cc1OC — lower, -21.8%
- N=c1c(C(=O)NCc2ccco2)cc2c(=O)n3ccccc3nc2n1CCc1ccccc1 — lower, -84.2%
- N=c1c(S(=O)(=O)c2ccc(Br)cc2)cc2c(=O)n3ccccc3nc2n1Cc1ccco1 — higher, 15.4%
- N=c1c(S(=O)(=O)c2ccccc2)cc2c(=O)n3ccccc3nc2n1Cc1ccco1 — higher, 18.6%
- N=c1c(C(=O)NCCN2CCOCC2)cc2c(=O)n3ccccc3nc2n1CCc1ccccc1 — lower, -33.1%
- COc1ccc(CCNC(=O)c2cc3c(=O)n4ccccc4nc3n(Cc3ccco3)c2=N)cc1OC — lower, -74.3%
- N=c1c(C(=O)NCc2ccccc2)cc2c(=O)n3ccccc3nc2n1Cc1ccco1 — lower, -75.5%

Reference: article PMC4336329 (PLoS ONE, 2015)
